Reference: the supplement of paper PMC10849652
Of roughly 7,900 targets only a part is listed; those with a hit were picked by preference. About 0.6% of all pairs of compound and target were hits. Unmarked numbers belong to inactive results.

What was measured:
Assay in all cases: log2 fold change, soluble protein after heating vs DMSO (PISA); higher = thermal stabilisation; K562 cells, 10 uM, 30 min; active = over 0.2 and 3.5 SD of the protein, either way, in both replicates (recomputed)
[1] = compound: CC1=C(C=C(C=C1)NC(=O)C2=CC(=CC=C2)C(C)(C)C#N)NC3=CC4=C(C=C3)N=CN(C4=O)C
Outline: (§1)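 Thermal stability values are relative to control samples and come from duplicates. They are expressed as log2 fold changes. For measurement, K562 cells (2×10^6 cells/mL) received 10 μM compound for 30 min, and aliquots were heated for 3 min over 48°C-58°C, pooled, and extracted at 4°C in PBS with 0.5% NP-40. Soluble protein, the supernatant after 21,000xg for 90 min, was quantified by TMTpro 16plex LC-MS/MS with equalised channel sums.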

[2] = compound: CC1=C(C=C(C=C1)NC(=O)C2=CC(=CC=C2)N(C)C)NC(=O)C3=CC=C(C=C3)O
Outline: as §1

[3] = compound: CC1=CC=C(C=C1)SC2=C3C=C(SC3=CN=C2)C(=O)N
Outline: as §1

[4] = compound: CC1=NC(=CC=C1)C2=C(N=C(N2)C(C)(C)C)C3=CC4=NC=CN=C4C=C3
Outline: as §1

Nexturastat A = compound: CCCCN(Cc1ccc(C(=O)NO)cc1)C(=O)Nc1ccccc1 [Nexturastat A]
Outline: as §1

vemurafenib = compound: CCCS(=O)(=O)Nc1ccc(F)c(C(=O)c2c[nH]c3ncc(-c4ccc(Cl)cc4)cc23)c1F [vemurafenib]
Outline: as §1

[5] = compound: CCCS(=O)(=O)Nc1ccc(F)c(C(=O)c2c[nH]c3ncc(Cl)cc23)c1F
Outline: as §1

[6] = compound: CCCc1cc(C)[nH]c(=O)c1CNC(=O)c1cc(-c2ccnc(N3CCN(C)CC3)c2)cc2c1cnn2C(C)C
Outline: as §1

givinostat = compound: CCN(CC)Cc1ccc2cc(COC(=O)Nc3ccc(C(=O)NO)cc3)ccc2c1 [givinostat]
Outline: as §1

barasertib = compound: CCN(CCCOc1ccc2c(Nc3cc(CC(=O)Nc4cccc(F)c4)[nH]n3)ncnc2c1)CCOP(=O)(O)O [barasertib]
Outline: as §1

[7] = compound: CC[C@@H]1C(=O)N(C)c2cnc(Nc3ccc(C(=O)NC4CCN(C)CC4)cc3OC)nc2N1C1CCCC1
Outline: as §1

volasertib = compound: CC[C@@H]1C(=O)N(C)c2cnc(Nc3ccc(C(=O)N[C@H]4CC[C@H](N5CCN(CC6CC6)CC5)CC4)cc3OC)nc2N1C(C)C [volasertib]
Outline: as §1

[8] = compound: CC[C@H](C)N1C=C(C2=C(C=C(C=C21)C3=CN=C(C=C3)N4CCNCC4)C(=O)NCC5=C(C=C(NC5=O)C)C)C
Outline: as §1

epoxomicin = compound: CC[C@H](C)[C@@H](C(=O)N[C@@H]([C@@H](C)O)C(=O)N[C@@H](CC(C)C)C(=O)[C@]1(CO1)C)NC(=O)[C@H]([C@@H](C)CC)N(C)C(=O)C [epoxomicin]
Outline: as §1

[9] = compound: CCn1c(C(=O)N(C2CC2)C2CC2)cc2c3c(ncn3C)c(Nc3cc(C)n(C)n3)nc21
Outline: as §1

[10] = compound: CCn1cc(-c2ccnc3[nH]c(-c4cccc(CN(C)C)c4)cc23)c(-c2ccc(NC(=O)N(C)C)cc2)n1
Outline: as §1

[11] = compound: CN(C)CC(=O)Nc1ccc2[nH]c(=O)c3ccccc3c2c1
Outline: as §1

rosiglitazone = compound: CN(CCOC1=CC=C(C=C1)C[C@H]2C(=O)NC(=O)S2)C3=CC=CC=N3 (racemic) [rosiglitazone]
Outline: as §1

[12] = compound: CN1C2=C(C3=C1C(=O)N(N=C3)CC4=CC(=CC=C4)N)SC(=C2)S(=O)C
Outline: as §1

[13] = compound: CN1CCC(CNc2ccc3ncc(-c4cccc(OC(F)(F)F)c4)n3n2)CC1
Outline: as §1

Sequence of UniProt Q9NRS6 (Q9NRS6 whole entry, looked up): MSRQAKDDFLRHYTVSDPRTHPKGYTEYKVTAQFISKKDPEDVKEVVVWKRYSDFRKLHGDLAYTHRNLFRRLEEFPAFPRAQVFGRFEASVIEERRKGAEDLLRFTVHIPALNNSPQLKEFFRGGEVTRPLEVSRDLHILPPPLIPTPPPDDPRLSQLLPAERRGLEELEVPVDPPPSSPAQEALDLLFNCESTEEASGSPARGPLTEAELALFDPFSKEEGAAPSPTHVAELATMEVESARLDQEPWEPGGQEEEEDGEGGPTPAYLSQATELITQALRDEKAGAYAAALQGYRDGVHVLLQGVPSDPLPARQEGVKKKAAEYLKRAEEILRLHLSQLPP
Sequence of UniProt Q9H5Q4 (Q9H5Q4 whole entry, looked up): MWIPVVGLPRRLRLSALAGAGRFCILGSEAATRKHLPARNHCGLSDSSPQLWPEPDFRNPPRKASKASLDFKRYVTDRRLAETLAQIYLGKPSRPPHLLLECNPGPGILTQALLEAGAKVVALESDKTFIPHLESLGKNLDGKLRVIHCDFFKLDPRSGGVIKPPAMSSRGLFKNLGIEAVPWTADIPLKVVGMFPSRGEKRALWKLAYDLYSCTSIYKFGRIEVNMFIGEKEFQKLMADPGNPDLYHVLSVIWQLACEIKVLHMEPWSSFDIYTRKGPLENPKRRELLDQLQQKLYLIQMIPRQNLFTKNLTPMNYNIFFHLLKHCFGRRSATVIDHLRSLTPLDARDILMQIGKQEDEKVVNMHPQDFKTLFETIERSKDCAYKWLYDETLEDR
Sequence of UniProt P55061 (P55061 whole entry, looked up): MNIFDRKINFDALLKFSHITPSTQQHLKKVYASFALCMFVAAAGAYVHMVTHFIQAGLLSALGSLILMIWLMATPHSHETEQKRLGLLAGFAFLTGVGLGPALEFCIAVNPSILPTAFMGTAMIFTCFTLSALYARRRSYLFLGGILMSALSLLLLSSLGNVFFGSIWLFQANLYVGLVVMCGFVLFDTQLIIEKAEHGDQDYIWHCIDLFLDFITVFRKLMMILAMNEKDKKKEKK
Sequence of UniProt Q8N357 (Q8N357 whole entry, looked up): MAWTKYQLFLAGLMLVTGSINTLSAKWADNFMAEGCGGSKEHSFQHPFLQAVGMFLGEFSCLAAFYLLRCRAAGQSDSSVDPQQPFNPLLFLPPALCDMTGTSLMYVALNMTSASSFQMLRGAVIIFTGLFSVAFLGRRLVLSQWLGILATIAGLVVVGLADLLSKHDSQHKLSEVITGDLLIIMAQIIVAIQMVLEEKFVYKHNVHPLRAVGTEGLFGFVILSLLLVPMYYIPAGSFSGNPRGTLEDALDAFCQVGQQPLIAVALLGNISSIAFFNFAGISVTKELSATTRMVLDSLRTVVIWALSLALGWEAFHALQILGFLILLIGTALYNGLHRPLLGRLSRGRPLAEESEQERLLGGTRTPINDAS
Sequence of UniProt Q13395 (Q13395 whole entry, looked up): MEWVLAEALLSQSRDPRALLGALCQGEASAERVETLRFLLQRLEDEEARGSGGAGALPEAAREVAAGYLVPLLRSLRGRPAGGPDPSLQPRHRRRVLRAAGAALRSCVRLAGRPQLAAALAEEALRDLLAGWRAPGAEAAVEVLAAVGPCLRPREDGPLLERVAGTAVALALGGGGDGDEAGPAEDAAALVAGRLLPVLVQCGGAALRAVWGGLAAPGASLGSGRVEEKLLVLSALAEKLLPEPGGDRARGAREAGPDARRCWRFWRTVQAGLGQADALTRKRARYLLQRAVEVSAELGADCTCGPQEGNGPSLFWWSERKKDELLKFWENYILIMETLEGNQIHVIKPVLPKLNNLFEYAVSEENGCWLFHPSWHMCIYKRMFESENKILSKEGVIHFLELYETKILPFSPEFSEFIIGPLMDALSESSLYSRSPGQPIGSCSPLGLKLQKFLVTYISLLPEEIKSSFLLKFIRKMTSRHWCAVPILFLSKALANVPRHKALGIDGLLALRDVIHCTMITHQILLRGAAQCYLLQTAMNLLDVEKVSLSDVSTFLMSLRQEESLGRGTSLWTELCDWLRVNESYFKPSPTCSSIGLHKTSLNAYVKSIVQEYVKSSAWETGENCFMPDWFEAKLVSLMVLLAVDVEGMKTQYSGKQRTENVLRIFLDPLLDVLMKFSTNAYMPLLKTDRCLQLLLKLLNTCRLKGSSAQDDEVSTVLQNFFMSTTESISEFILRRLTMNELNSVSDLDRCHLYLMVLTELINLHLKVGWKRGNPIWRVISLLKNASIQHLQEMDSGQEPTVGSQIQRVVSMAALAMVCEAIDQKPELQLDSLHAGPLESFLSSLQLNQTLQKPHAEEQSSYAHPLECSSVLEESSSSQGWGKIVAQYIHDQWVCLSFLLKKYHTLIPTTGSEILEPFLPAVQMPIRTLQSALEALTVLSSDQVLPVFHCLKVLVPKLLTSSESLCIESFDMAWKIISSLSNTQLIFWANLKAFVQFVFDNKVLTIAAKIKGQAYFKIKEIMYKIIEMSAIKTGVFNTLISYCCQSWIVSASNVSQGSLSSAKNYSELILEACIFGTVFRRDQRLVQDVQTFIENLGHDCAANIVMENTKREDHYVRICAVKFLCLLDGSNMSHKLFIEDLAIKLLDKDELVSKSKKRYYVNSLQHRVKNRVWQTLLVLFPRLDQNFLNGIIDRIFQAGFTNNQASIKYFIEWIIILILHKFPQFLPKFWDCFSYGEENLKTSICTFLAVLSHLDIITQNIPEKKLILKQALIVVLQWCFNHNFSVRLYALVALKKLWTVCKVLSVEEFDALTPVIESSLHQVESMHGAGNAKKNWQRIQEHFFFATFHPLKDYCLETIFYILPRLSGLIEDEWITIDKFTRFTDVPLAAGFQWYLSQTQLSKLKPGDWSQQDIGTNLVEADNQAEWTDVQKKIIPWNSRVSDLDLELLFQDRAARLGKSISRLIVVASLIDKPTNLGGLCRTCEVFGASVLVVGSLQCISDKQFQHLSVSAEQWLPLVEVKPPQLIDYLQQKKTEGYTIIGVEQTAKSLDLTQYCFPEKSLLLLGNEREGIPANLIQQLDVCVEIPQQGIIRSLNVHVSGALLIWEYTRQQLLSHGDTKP
Sequence of UniProt Q15526 (Q15526 whole entry, looked up): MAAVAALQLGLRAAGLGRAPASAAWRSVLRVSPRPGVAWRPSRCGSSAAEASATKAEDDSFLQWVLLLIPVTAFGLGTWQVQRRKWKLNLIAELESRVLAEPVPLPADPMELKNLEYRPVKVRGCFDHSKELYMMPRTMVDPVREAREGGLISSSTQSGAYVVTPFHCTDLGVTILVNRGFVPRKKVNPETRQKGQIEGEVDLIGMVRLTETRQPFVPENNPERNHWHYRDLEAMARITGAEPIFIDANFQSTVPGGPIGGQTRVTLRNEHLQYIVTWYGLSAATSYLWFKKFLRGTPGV
Sequence of UniProt Q14849 (Q14849 whole entry, looked up): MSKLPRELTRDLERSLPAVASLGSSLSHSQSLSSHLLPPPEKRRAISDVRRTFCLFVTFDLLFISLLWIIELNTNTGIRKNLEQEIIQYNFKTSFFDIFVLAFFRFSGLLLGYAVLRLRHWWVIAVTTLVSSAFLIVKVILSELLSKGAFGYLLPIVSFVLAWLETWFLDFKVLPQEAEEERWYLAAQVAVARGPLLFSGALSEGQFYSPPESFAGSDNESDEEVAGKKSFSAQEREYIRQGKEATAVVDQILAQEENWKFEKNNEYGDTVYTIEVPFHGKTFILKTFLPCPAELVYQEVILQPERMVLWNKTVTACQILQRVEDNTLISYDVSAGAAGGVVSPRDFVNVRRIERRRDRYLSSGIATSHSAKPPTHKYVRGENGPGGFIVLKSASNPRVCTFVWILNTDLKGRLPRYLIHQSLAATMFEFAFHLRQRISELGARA
Sequence of UniProt Q8N5G0 (Q8N5G0 whole entry, looked up): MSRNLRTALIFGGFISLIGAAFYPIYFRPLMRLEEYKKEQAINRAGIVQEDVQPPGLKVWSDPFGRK
Sequence of UniProt Q9UH99 (Q9UH99 whole entry, looked up): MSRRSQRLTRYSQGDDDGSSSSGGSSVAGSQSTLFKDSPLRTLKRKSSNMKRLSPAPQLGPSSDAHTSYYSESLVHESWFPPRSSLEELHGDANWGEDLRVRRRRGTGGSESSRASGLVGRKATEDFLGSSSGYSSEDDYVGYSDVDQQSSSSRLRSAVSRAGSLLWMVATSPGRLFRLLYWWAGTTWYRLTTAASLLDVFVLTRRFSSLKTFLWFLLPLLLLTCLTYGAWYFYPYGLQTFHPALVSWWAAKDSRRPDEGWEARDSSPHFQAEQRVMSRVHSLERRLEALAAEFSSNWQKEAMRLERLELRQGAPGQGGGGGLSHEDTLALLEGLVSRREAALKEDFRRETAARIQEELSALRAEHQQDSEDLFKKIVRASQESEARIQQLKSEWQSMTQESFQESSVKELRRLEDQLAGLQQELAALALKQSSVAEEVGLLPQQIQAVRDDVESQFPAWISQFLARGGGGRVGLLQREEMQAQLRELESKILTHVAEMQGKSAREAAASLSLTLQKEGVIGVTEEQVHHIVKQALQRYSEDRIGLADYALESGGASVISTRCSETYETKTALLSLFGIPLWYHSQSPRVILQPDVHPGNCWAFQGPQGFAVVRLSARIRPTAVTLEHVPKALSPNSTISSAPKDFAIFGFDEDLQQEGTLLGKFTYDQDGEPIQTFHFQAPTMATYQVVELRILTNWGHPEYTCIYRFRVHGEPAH
Sequence of UniProt Q9BZD2 (Q9BZD2 whole entry, looked up): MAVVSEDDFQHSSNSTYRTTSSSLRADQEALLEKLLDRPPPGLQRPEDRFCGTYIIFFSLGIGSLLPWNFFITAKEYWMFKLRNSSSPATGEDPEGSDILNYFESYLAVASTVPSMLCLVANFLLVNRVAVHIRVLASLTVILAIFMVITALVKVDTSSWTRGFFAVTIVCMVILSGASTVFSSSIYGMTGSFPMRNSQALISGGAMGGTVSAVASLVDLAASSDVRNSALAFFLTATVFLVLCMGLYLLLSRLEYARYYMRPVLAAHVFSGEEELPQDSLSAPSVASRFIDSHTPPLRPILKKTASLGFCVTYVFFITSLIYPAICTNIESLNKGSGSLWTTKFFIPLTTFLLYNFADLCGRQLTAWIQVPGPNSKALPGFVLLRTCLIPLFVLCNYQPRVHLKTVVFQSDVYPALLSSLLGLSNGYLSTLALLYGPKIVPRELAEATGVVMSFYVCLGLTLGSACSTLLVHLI

Row | Target | log2 fold change [1] | log2 fold change [2] | log2 fold change [3] | log2 fold change [4] | log2 fold change (Nexturastat A) | log2 fold change (vemurafenib) | log2 fold change [5] | log2 fold change [6] | log2 fold change (givinostat) | log2 fold change (barasertib) | log2 fold change [7] | log2 fold change (volasertib) | log2 fold change [8] | log2 fold change (epoxomicin) | log2 fold change [9] | log2 fold change [10] | log2 fold change [11] | log2 fold change (rosiglitazone) | log2 fold change [12] | log2 fold change [13]
1 | SPTBN4 (UniProt Q9H254) | -0.013 | -0.037 | 0.144 | 0.025 | 0.039 | -0.027 | -0.036 | -0.12 | 0.112 | -0.013 | 0.051 | -0.293 | -0.025 | -0.018 | -0.065 | -0.1 | 0.171 | 0.017 | 0.011 | 0.153
2 | TARBP1 (UniProt Q13395) | 0.069 | 0.001 | 0.002 | -0.01 | 0.016 | 0.036 | -0.062 | -0.067 | -0.017 | 0.023 | -0.022 | -0.337 (active) | -0.107 | 0.121 | 0.018 | 0.077 | -0.012 | 0.013 | 0.001 | -0.027
3 | SUN2 (UniProt Q9UH99) | 0.023 | 0.001 | -0.017 | -0.025 | 0.005 | -0.026 | 0.015 | 0.013 | 0.005 | -0.012 | 0.016 | -0.064 | 0.01 | 0.045 | 0.006 | -0.032 | -0.012 | 0.033 | 0.015 | 0.057
4 | SURF1 (UniProt Q15526) | 0.045 | -0.008 | -0.019 | 0.087 | -0.033 | 0.042 | 0.124 | -0.01 | -0.01 | 0.027 | -0.085 | -0.274 (active) | -0.055 | 0.012 | -0.013 | -0.059 | 0.013 | 0.035 | -0.016 | -0.311 (active)
5 | SLC35F6 (UniProt Q8N357) | -0.041 | -0.166 | 0.001 |  | -0.065 | -0.168 | -0.055 | -0.066 | 0.129 | 0.045 | -0.099 | -0.053 | 0.087 | 0.021 | 0.11 |  | 0.034 | 0.047 | -0.029 | 
6 | STARD3 (UniProt Q14849) | 0.103 | 0.075 | -0.027 | 0.036 | -0.048 | 0.052 | -0.059 | 0 | 0.011 | 0.016 |  | 0.115 | 0.091 | -0.019 | 0.053 | 0.039 | -0.037 | 0.024 | -0.064 | -0.386 (active)
7 | TMBIM6 isoform 2 (UniProt P55061) | -0.05 | 0.045 | 0.04 | -0.016 | -0.005 | -0.121 | 0.048 | 0.619 | 0.072 | 0.019 | -0.075 | -0.061 | -0.041 | 0.25 | -0.055 |  | 0.066 | -0.046 | -0.007 | 
8 | SYNE2 isoform 2 (UniProt Q8WXH0) | -0.084 | 0.014 | 0.064 | -0.131 |  | -0.04 | 0 | -0.171 | 0.43 | 0.079 | 0.039 | -0.025 | -0.145 |  | -0.181 | -0.274 | -0.044 | 0.053 | -0.021 | -0.025
9 | SOX5 (UniProt P35711) | -0.125 | 0.004 | -0.144 | 0.02 |  | -0.05 | -0.063 | 0.042 | 0.013 | -0.119 |  | -0.082 | 0.014 |  | 0.099 |  | -0.062 | 0.046 |  | 
10 | STK26 (UniProt Q9P289) | -0.083 | -0.037 | 0.068 | 0.015 | 0.044 | -0.04 | -0.03 | 0.014 | 0.086 | 0.08 | -0.017 | -0.062 | 0.018 | 0.084 | -0.003 | -0.117 | -0.033 | 0.068 | 0.014 | -0.191
11 | TACC2 (UniProt O95359) | -0.015 | -0.058 | 0.16 |  |  | 0.032 | -0.054 | -0.085 | -0.284 (active) | 0.012 | -0.013 | -0.048 | 0.014 |  | 0.012 | 0.041 | -0.069 | 0.039 | 0 | -0.044
12 | SMIM20 isoform 2 (UniProt Q8N5G0) | 0.01 | 0.008 | -0.052 |  | 0.006 | 0.148 | -0.059 | -0.024 | -0.102 | -0.026 | 0.069 | 0.048 | -0.033 | 0.483 (active) | 0.038 | -0.065 | 0.007 | 0.036 | 0.051 | 0.002
13 | TFB2M (UniProt Q9H5Q4) | -0.017 | 0 | 0.008 | 0.086 | -0.077 | 0.035 | 0.073 | -0.058 | 0.017 | 0.048 | -0.096 | -0.326 (active) | 0.049 | 0.071 | 0 | -0.002 | 0.031 | 0.042 | -0.049 | -0.179
14 | STARD3NL (UniProt O95772) | 0.01 | -0.002 | 0.056 | 0.076 | -0.12 | 0.02 | 0.048 | -0.021 | 0.009 | -0.027 | 0.037 | -0.022 | -0.036 | -0.085 | 0.007 | -0.014 | -0.068 | 0.014 | -0.058 | -0.371 (active)
15 | SNX15 (UniProt Q9NRS6) | -0.25 | -0.009 | -0.015 | -0.089 |  | -0.122 | -0.021 | 0.061 |  | 0.012 | 0.177 | -0.223 | -0.023 |  |  | -0.016 | -0.045 | -0.051 | 0.119 | 0.039
16 | SLC29A3 (UniProt Q9BZD2) | 0.005 | -0.023 | 0.089 | 0 | 0.124 | -0.097 | -0.128 | 0.017 | 0.005 | -0.016 | 0.171 | 0.007 | 0.05 | -0.048 | 0.047 |  | 0.002 | -0.049 | -0.161 | 
17 | SRCAP (UniProt Q6ZRS2) | -0.177 | -0.286 | 0.058 | 0.036 |  | 0.278 | 0.082 | -0.02 | -0.041 | 0.026 | 0.068 | -0.207 | -0.059 |  | 0.066 | -0.041 | 0.121 | 0.01 | -0.001 | -0.006
